High-throughput results (PubChem)
An excerpt weighted towards active compounds, which were near 2.6% of everything screened.
p53 reactivator: qHTS assay for re-activators of p53 using a Luc reporter | H1299 p53-A138V BP100-luciferase reporter, luminescence, 24 h | Potency, µM (top dose mostly 92.2 µM), for inactives: at the highest dose activity change, positive = activation, hits mostly activators | 320,000 compounds, 0.063% hits; active = well fitted activation curve with a large enough effect; inconclusive = small, poorly fitted or top-dose-only effect; inactive = no such curve, though single readings can be large or run the other way; note: potency is the fitted concentration of half-maximal effect; % of control where 0% means no effect; nearly all actives have a fitted effect of over 45% in size
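p53-null H1299 cells stably carrying temperature-sensitive p53-A138V and a BP100-luciferase reporter were pinned with compounds (4-point, 1:5 series) and held 24 hrs at 37 deg C. Luminescence was read 10 min after detection reagent.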
KCNH2 3.1 block: qHTS for Inhibitors of KCHN2 3.1: Mutant qHTS | 340,000 compounds, 0.95% hits | U2OS KCNH2 3.1, thallium flux FluxOr; hits give low values | activity change, % (tested at about 1.8 µM);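 active = maximum activity change below -70%; inconclusive = maximum activity change from -70% to -50%; inactive = maximum activity change above -50%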;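 note: thallium influx rate constant from kinetic fluorescence after stimulation buffer; % is set by controls: 0 for no effect and ±100 for the full control effect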
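Steps: virus added to U2OS suspension (4 h, RT, dark); medium with 10% FBS added, cells plated, 37 C overnight; FluxOr/Red40 loading buffer 45 min RT; stimulation buffer, 2 min kinetic read; rate constant normalized.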
ClpP mod: qHTS Assay for Activators of ClpP | ATP-dependent Clp protease proteolytic subunit (Bacillus subtilis (strain 168)), P80244 | purified B. subtilis ClpP, FRET peptide cleavage, 20 min | Potency, µM (highest dose often 57.5 µM), for the others: top-dose activity change, negative = active | 340,000 compounds, 1.9% hits | AID 651965, 2013; active = well fitted falling curve with a large enough effect; inconclusive = small, poorly fitted or top-dose-only effect; inactive = no such curve, though single readings can be large or run the other way; note: potency is the fitted concentration of half-maximal effect; the source files actives as falling curves though it sought activators and does not explain the sign; nearly all actives have a fitted effect of over 65% in size
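Buffer: 100 mM Tris/HCl pH8, 100 mM KCl, 0.05% low protease BSA, 2.5% glycerol, 0.01% Tween-20. ClpP 10 microg/mL final; 20 min RT; delta FRET normalized to ADEP and DMSO controls.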
TRPV1 PAM: HTS Assay for Compounds that Act as Potentiators of the Vanilloid Receptor 1 | 320,000 compounds, 0.02% hits | TRPV1-expressing cells, Fluo-8 calcium influx, capsaicin EC20 potentiation | AID 540277, 2011 | Transient receptor potential cation channel subfamily V member 1 (Homo sapiens), Q8NER1 | potentiation, % at 8.33 µM; in the data active = potentiation above about 80%; inconclusive = between about 30% and that limit; note: 0% is about no effect
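Fluo-8 calcium influx in TRPV1-expressing cells, kinetic read (ex 480/em 520 nm). Compound added and read 3 min for agonist activity, followed by capsaicin at EC20 final and 2 min further read for enhancement.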
hERG WT inh: qHTS for Inhibitors of KCHN2 3.1: Wildtype qHTS; activity change, % at 1.84 µM; 340,000 compounds, 0.37% hits; Voltage-gated inwardly rectifying potassium channel KCNH2 (Homo sapiens), Q12809; U2OS, BacMam KCNH2, thallium flux FluxOr; hits give low values;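 active = maximum activity change below -70%; inconclusive = maximum activity change between -70% and -50%; inactive = maximum activity change above -50%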; note: % is set by controls: 0 for no effect and ±100 for the full control effect
Target sequence (Q12809 whole entry, looked up): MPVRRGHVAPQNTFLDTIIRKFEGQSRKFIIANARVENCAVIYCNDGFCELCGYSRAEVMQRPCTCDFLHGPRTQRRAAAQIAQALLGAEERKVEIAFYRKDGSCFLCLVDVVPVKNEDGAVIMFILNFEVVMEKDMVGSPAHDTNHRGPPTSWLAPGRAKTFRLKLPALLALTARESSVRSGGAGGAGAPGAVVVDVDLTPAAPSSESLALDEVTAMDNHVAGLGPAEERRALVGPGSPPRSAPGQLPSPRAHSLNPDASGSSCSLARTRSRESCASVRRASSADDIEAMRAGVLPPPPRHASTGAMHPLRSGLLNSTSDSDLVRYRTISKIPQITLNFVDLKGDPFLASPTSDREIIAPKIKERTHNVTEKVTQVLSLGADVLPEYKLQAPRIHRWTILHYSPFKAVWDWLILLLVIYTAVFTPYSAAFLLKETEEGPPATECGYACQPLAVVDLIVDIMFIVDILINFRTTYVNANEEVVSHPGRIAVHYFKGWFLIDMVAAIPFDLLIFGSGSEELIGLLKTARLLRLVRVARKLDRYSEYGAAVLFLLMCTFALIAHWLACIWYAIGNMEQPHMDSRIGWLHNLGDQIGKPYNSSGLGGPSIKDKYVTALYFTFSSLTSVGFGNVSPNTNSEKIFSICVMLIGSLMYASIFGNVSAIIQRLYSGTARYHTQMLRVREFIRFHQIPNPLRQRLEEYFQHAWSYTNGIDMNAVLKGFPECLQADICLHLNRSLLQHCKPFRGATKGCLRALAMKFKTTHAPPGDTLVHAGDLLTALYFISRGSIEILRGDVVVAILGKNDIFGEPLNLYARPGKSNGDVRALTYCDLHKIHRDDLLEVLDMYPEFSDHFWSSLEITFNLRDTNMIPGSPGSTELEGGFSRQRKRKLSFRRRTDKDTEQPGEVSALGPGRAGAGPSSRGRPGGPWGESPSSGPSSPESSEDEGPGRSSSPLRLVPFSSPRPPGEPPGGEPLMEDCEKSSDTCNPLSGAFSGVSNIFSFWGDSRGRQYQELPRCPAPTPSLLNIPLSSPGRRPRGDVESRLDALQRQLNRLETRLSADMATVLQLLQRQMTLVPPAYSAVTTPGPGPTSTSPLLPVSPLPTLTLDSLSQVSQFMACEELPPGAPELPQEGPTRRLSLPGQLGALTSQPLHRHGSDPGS
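U2OS cells transduced with wild-type KCNH2 virus are loaded with FluxOr dye for 45 min, and thallium flux is measured in kinetic reads before and after stimulation buffer. Rate constants are normalized to DMSO controls.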
TRPV1 agonist: HTS Assay for Compounds that Act as Agonists of the Vanilloid Receptor 1; Transient receptor potential cation channel subfamily V member 1 (Homo sapiens), Q8NER1; TRPV1-expressing cells, Fluo-8 calcium influx, agonist mode; activation, % at 8.33 µM; 320,000 compounds, 0.19% hits; AID 540275, 2011; in the data active = activation above about 80%; inconclusive = between about 30% and that limit; note: 0% is about no effect
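Fluo-8 calcium influx in TRPV1-expressing cells, kinetic read (ex 480/em 520 nm). Compound added and read 3 min for agonist activity, followed by capsaicin at EC20 final and 2 min further read for enhancement.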
Active calls of the source: *; ? = inconclusive; nt = no result given; ! = a repeat was not active.

SMILES	p53 reactivator	KCNH2 3.1 block	ClpP mod	TRPV1 PAM	hERG WT inh	TRPV1 agonist
O=C(NC1CCCCC1)c1ccc2c(c1)N(Cc1cccc(Cl)c1)C(=O)c1ccccc1S2(=O)=O	nt	nt	0%	nt	nt	nt
O=C(NCc1ccc(F)cc1)Nc1cccc(Cl)c1	8%	0	nt	-12	-9	26
COc1ccc2c(c1OC)CCC2=O	5%	-3	28µM*	2	-6	0
COc1ccccc1-c1nnc(-c2ccc(N3CCOCC3)cc2)o1	8%	-7	18µM*	2	-3	3
COc1ccc(N2CCN(CCNC(=O)Nc3ccc(Cl)cc3)CC2)cc1	-4%	-70*	-6%	9	12	-6
O=C(Nc1nccs1)[C@@H]1CC=C[C@@H]2CCN(C3CCCCC3)C(=O)[C@@H]21	nt	nt	-2%	nt	nt	nt
Cc1cccc2nc(-c3cccc(NC(=O)Cc4ccccc4)c3)cn12	21%	-2	28µM*	?	-18	11
O=C(C[N+]1(CCc2ccccc2)CCOCC1)c1ccccc1	nt	nt	1%	nt	nt	nt
COc1cccc(-c2nc(CS(=O)(=O)CC(=O)Nc3c(C)cccc3C)c(C)o2)c1	-4%	-104*	-13%	6	3	2
COc1ccc(-c2nc(C#N)c(N3CC(C)OC(C)C3)o2)cc1OC (stereo not drawn)	-3%	4	0.71µM*	21	6	2
CC(C)n1nc(C(=O)Oc2ccc(Cl)cc2)c2ccccc2c1=O	18%	-1	18µM*	-25	5	6
Cc1cccc(Cn2c(O)c(N=NC(=S)Nc3ccccc3F)c3ccccc32)c1	-4%	-91*	2%	13	nt	-4
COc1ccc(-c2[nH]ncc2CN2CCC(O)(c3ccc(Cl)cc3)CC2)cc1	-6%	-70*	nt	0	1	4
Cc1ccc2cc(CN(c3ccccc3)S(=O)(=O)c3ccccc3)c(=O)[nH]c2c1	2%	-11	nt	4	8	0
COc1ccc(N)c2c1C(=O)c1ccccc1C2=O	5%	-98*	-2%	0	-10	-5
CC(=O)N/C(=C\c1ccc2c(c1)OCO2)C(=O)NC(C(=O)O)c1ccccc1 (stereo not drawn)	3%	2	nt	0	4	3
COc1cc(CN2C(=O)C(Cc3ccccc3)ON=C2c2ncccc2C)cc(OC)c1 (stereo not drawn)	nt	nt	0%	nt	nt	nt
COc1cc(C(=O)Oc2cccc(/C=N/NC(=O)c3cc(C)[nH]n3)c2)cc(OC)c1OC	11%	6	nt	-5	-2	13
O=C(Nc1ccc(OC(F)(F)F)cc1)c1nc2ccccc2nc1N1CCCCC1	nt	nt	-3%	nt	nt	nt
COC(=O)c1c(SCC(=O)Nc2cccc(C(F)(F)F)c2)[nH]c2ccccc2c1=O	nt	nt	-7%	nt	nt	nt
Cc1occc1-c1nnc(SCC(=O)c2cc3ccccc3oc2=O)o1	20%	-23	28µM*	16	-9	1
COc1ccc(CC(=O)Nc2cccc(-c3cn4ccccc4n3)c2)cc1	15%	4	20µM*	4	8	16
Cc1cc(NCCCN2CCOCC2)n2ncc(-c3ccc(Cl)cc3)c2n1	?	-1	25µM*	-1	16	1
CCOc1ccc(NC(=O)CSc2nnc(-c3ccccc3Cl)n2Cc2ccco2)cc1	6%	16	18µM*	3	1	-4
CN1CCN(CCCNC(=O)Cn2c(-c3cccs3)cc3cc(Cl)ccc32)CC1	nt	nt	32µM*	nt	nt	nt
SMILES	p53 reactivator	KCNH2 3.1 block	ClpP mod	TRPV1 PAM	hERG WT inh	TRPV1 agonist
COc1cc(/C=C/c2nc(C#N)c(NCCc3ccccc3)o2)cc(OC)c1OC	nt	nt	4%	nt	nt	nt
COc1ccc(Cl)cc1C(=O)Nc1ccccc1N1CCN(C(=O)C(C)C)CC1	-13%	-10	6%	7	-90*	4
S=C(NCc1ccccn1)Nc1ccc(Cl)cc1	4%	-196*	-25%	-3	-199*	5
Cc1cc(N2CCN(S(=O)(=O)c3ccc(Cl)c(Cl)c3)CC2)c2ccccc2n1	5%	-113*	-13%	2	?	-3
O=S(=O)(c1cccc(Cl)c1)N1CCN(c2nc(-c3cccs3)nc3ccccc23)CC1	nt	nt	14µM*!	nt	nt	nt
COc1ccccc1-c1sc2ccccc2c1-c1ccc(OCCN2CCOCC2)cc1	-5%	-24	-24%	nt	5	nt
COC(=O)[C@]12CCCCC=C1N(CCc1ccc(OC)c(OC)c1)C(=O)[C@H](CC(=O)N1CCC(c3ccccc3)CC1)C2	nt	nt	2%	nt	nt	nt
CC(=O)N1c2ccc(S(=O)(=O)NCC3CCC(C(=O)NCCC(C)C)CC3)cc2CC1C (stereo not drawn)	nt	nt	2%	nt	nt	nt
COc1ccc(NC(=O)c2oc3ccccc3c2NC(=O)C23CC4CC(CC(C4)C2)C3)cc1	nt	nt	-18%	nt	nt	nt
[Cl][In]([Cl])[Cl]	nt	nt	1%	nt	nt	nt
COc1ccc(Cl)cc1NC(=O)NCC1CCN(Cc2cc(C)ccc2C)CC1	1%	-24	0%	-10	2	2
Cc1nc2ccc(C(=O)NCCCn3ccnc3)cn2c1N(C)C(=O)CCc1ccccc1	nt	nt	-5%	nt	nt	nt
COc1ccc(C(=O)Nc2cc3c(cc2N2CCCCC2)n(C)c(=O)n3C)cc1OC	-13%	2	-4%	-17	-10	30
CCN(CC)c1cc2c(cc1F)c(=O)c(S(=O)(=O)c1ccc(OC)cc1)cn2Cc1ccccc1	nt	nt	32µM*	nt	nt	nt
CC(C)c1nc2sc3c(SCC(=O)NCc4ccco4)ncnc3c2c2c1CCC2	-1%	-6	25µM*	22	-3	-6
CN(c1cccc(Cl)c1)S(=O)(=O)c1cccc(C(=O)Nc2nc3ccccc3[nH]2)c1	?	-32	-27%	-1	5	-4
CCOc1nc(-c2ccccc2)ccc1-c1noc(-c2ccncc2)n1	-4%	-12	-25%	-14	4	3
COCCCNc1nccn2ccnc12	nt	nt	-4%	nt	nt	nt
C#CCOCCOCCOCCNc1nc(N2CCN(C(=O)Cn3cc(CC(C)O)nn3)CC2)nc(N2CCN(C(=O)[C@H](C)n3cc(CCCN=C(N)N)nn3)CC2)n1 (stereo partly drawn)	4%	-147*	1%	12	0	-2
Cc1ccccc1NC(=O)NC1CCCCCCC1	5%	15	-3%	-8	-4	?
